# Bioassay records from PubChem BioAssay.
# Only some compounds are listed: those with a hit (about 19% of all), similar ones and a draw of the others.
# TDP1 cell CPT: growth inhibition of DT40 Tdp1-/-;hTDP1 cells with camptothecin (screen for TDP1 inhibitors) | chicken DT40 Tdp1-/-;hTDP1 cells + 20 nM CPT, ATP luminescence, 48 h | Potency, µM (titrated, usually from 46.2 µM), inactives show at the highest dose activity change, negative = growth inhibition, most hits filed as inhibitors | 420,000 compounds, 12% hits | AID 686979; note: potency is the fitted concentration of half-maximal effect; nearly all actives have a fitted effect of over 55% in size
#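 Cell growth measured by CellTiter-Glo luminescence after a minimum 48 h, 37 C compound exposure with 20 nM CPT in Tdp1-knockout DT40 cells stably expressing hTDP1, seeded 400/well; qHTS titration format.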
# HT1080-NT tox: kills 2HG-producing HT-1080-NT fibrosarcoma cells. HT-1080-NT fibrosarcoma viability, CellTiter-Glo ATP luminescence, 48 h. Potency, µM (doses to about 46.1 µM), without a hit: at the top dose activity, negative = less viability, actives largely listed as cytotoxic. 360,000 compounds, 1.6% hits. AID 686970;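 note: NT is the 2HG producing partner of a matched IDH1 knockdown line; potency is the fitted concentration of half-maximal effect; 0% = DMSO-treated cells and -100% = media-only wells without cells; nearly all actives have a fitted effect of over 55% in size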
#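 A 48-hour cytotoxicity screen used HT-1080-NT cells plated 2 hours before compound delivery. ATP-based CellTiter-Glo luminescence measured viability, normalized to DMSO and no-cell controls.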
# HT1080 IDH1KD tx: kills HT-1080 cells with IDH1 knockdown; AID 686971; HT-1080 IDH1 knockdown viability, ATP luminescence, 48 h; Potency, µM (titrated, usually from 46.1 µM), for inactives: at the top dose activity, negative = toxicity, most hits filed as cytotoxic; 360,000 compounds, 2% hits;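 note: potency is the fitted concentration of half-maximal effect; 0% = DMSO wells and -100% = cell-free medium wells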
#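 After a 2 h attachment period, IDH1KD HT-1080 cells took pin-transferred compound for 48 h at 37 °C; ATP-based luminescence after 10 min room-temperature reagent incubation reported viability.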
# IL1B secr inh: blocks inflammasome-driven IL-1 beta release. THP-1 LPS/ATP IL-1B secretion, AlphaLISA, 16 h; active compounds read low. activity change, % at 57.5 µM. 360,000 compounds, 4.7% hits. AID 743279; in the data active = activity change below about -50%; inconclusive = mostly about -30% to -49%
#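 THP-1 cells pretreated 1 hr with compounds (up to 57.5 uM final), then stimulated with LPS (250 ng/mL final) plus ATP (1.25 mM final); secreted IL-1B measured by AlphaLISA after 16 hr, decreased signal indicating inhibition.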
# TDP1 cell noCPT: qHTS for Inhibitors of human tyrosyl-DNA phosphodiesterase 1 (TDP1): qHTS in cells in absence of CPT; DT40 Tdp1-/- hTDP1 cells, no CPT, ATP luminescence, 48 h; Potency, µM (series often up to 46.2 µM), for inactives: top-dose activity change, negative = growth inhibition, usual class: inhibitors; 420,000 compounds, 15% hits; note: potency is the fitted concentration of half-maximal effect; nearly all actives have a fitted effect of over 55% in size
#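 Chicken DT40 Tdp1-/- cells complemented with human TDP1, screened without camptothecin (DMSO vehicle only), 400 cells/well. Compounds pin-transferred, cells incubated at 37 °C for at least 48 hr. Growth read as ATP-dependent luminescence (CellTiter-Glo, 30 min at RT).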
# Starred values were filed as active, the others as inactive; ? = inconclusive; . = no result given; ! = a repeat was not active; [ ] = another dose, or the depositor's remark. Unless noted, calls come from the whole dose curve; as a rule, active = well fitted curve in the direction sought with a large enough effect; inconclusive = small, poorly fitted or top-dose-only effect, or another doubt; inactive = no such curve, though single readings can be large; an effect the other way counts as inactive or inconclusive. Unless noted, % is set by controls: 0 for no effect and ±100 for the full control effect.
SMILES,TDP1 cell CPT,HT1080-NT tox,HT1080 IDH1KD tx,IL1B secr inh,TDP1 cell noCPT
C[N+]1(C)C2CC(OC(=O)C(CO)c3ccccc3)CC1C1OC12 (centres undefined),-22%,14%,8%,-20,3%
CC(C)NCC(O)c1ccccc1Cl (centres undefined),16%,.,.,.,-2%
O=P1(Oc2ccccc2)CC=C[C@H](COCc2ccccc2)O1 (some centres undefined),-8%,1%,-1%,-4,-26%
Cc1cc(/C=C/c2ccnc3ccccc23)ccc1N(CCCl)CCCl,?,.,.,.,25µM*
O=C(COc1ccccc1[N+](=O)[O-])N1CCN(CCc2ccccn2)CC1,-3%,.,.,.,4%
COC(=O)c1nc(-c2ccc3c(n2)C(=O)C(N)=C(OC)C3=O)c(N)c(-c2ccc(OC)c(OC)c2O)c1C,0.46µM*,?,?,-55*,0.92µM*
CCOC(=O)c1c(NC(=O)c2c(N)n(CCCOC)c3nc4ccccc4nc23)sc2c1CCCC2,-4%,0%,-1%,1,?
CN1CCC(O)(c2ccccc2)C2CCCC21 (centres undefined),-3%,17%,-2%,1,-36%
COc1ccc(C(c2nnnn2Cc2ccccc2)N2CCC3(CC2)C(=O)NCN3c2ccccc2)cc1 (centres undefined),?,?,?,-58*,?
O=C(O)C1C2c3ccccc3C(O)C1(C(=O)O)c1ccccc12 (centres undefined),-11%,1%,0%,-5,-17%
Cc1ccc(S(=O)(=O)N(C)C[C@H]2Oc3cc(Br)ccc3S(=O)(=O)N([C@H](C)CO)C[C@H]2C)cc1,?,-20%,-5%,-28,29µM*
CC(C)c1ccc(NC(=O)CN2C(=O)CN=C(c3ccccc3)c3ccccc32)cc1,-17%,.,.,.,?
C[C@H](CO)N1C[C@H](C)[C@@H](CN(C)C(=O)Nc2ccc(C(F)(F)F)cc2)Oc2c(NS(=O)(=O)c3cccs3)cccc2C1=O,?,8%,2%,-5,?
ClCCN(CCCl)c1ccc(C2=NCCc3ccccc32)cc1,23µM*,2%,14%,-78*,?
CC1(C)S[C@H]2[C@@H](N)C(=O)N2[C@H]1C(=O)O,0%,.,.,.,-14%
O=NN(CCF)C(=O)NC1CCC(=O)NC1=O (centres undefined),-25%,13%,2%,.,-19%
C[C@@H]1CN([C@@H](C)CO)C(=O)CCCn2nncc2CO[C@@H]1CN(C)C(=O)Oc1cccc2ccccc12,0.52µM*,3%,3%,6,0.58µM*
COc1cc2c(cc1OC)C1C(=O)c3ccc4c(c3OC1CO2)CC(C(C)C)O4 (centres undefined),0.18µM*,?,?,-68*,0.033µM*
CCC(=O)O[C@H]1[C@@H](N2CCCCC2)C[C@H]2[C@@H]3CC[C@H]4C[C@H](OC(C)=O)[C@@H](N5CCCCC5)C[C@]4(C)[C@H]3CC[C@@]21C,7.5µM*,.,.,.,6.7µM*
C=C1[C@@H](O)C2C=CC[C@H](C)C(=O)[C@@](C)(O)C=C[C@@H](OC(C)=O)[C@@]23C(=O)N[C@H](Cc2ccccc2)[C@@H]3[C@@H]1C (some centres undefined),0.27µM*,.,.,.,0.24µM*
CC(C)[C@@H]1CN[C@H](C(=O)O)[C@@H]1CC(=O)O,-1%,.,.,.,-16%
CCC(C)(S(=O)(=O)CC)S(=O)(=O)CC,3%,.,.,.,-3%
CCc1ccc(NC(=O)c2ccc(F)c(S(=O)(=O)N3CCC4(CC3)OCCO4)c2)cc1,?,.,.,.,21µM*
COc1cccc(CCNCc2c(F)cccc2F)c1,14%,10%,-5%,0,1%
COc1ccc(NC(=O)c2ccccc2SCc2ccccc2)cc1,5.2µM*,-19%,-27%,?,4.6µM*
SMILES,TDP1 cell CPT,HT1080-NT tox,HT1080 IDH1KD tx,IL1B secr inh,TDP1 cell noCPT
NC(N)=N/N=C/c1cn(-c2ccccc2)nc1-c1cccs1,10µM*,-29%,-13%,-98*,10µM*
CC(C)N1C(=O)/C(=C/C=C/c2ccco2)C(=O)N(Cc2ccco2)C1=O,16µM*,?,?,-106*,15µM*
CCOc1c(Cl)cc(CNCCc2c[nH]c3ccccc23)cc1OC,?,?,-8%,-87*,15µM*
CC1=C(C)CC2(C(=O)NC(=O)NC2=O)C(C)C1 (centres undefined),-7%,11%,27%,6,0%
O=C(N/N=C/c1c(O)n(-c2cccc3ccccc23)c(=O)[nH]c1=O)c1ccncc1,4%,12%,23%,12,11%
CCN1C(=O)/C(=C/c2ccc(N(CC)CC)cc2OC)C(=O)NC1=S,?,-1%,-1%,-55*,-17%
O=C(CCN1CCN(CCO)CC1)N1c2ccccc2Sc2ccc(C(F)(F)F)cc21,?,-8%,-27%,?,23µM*
CCCCCCC(C)OC(=O)COc1ccc(Cl)cc1Cl (centres undefined),18%,.,.,.,15%
CC(=O)OC1C(O)C(C)OC(OC2C(OC(=O)C3CCC4C(C3)OC3(CC(OC(=O)/C=C/c5ccccc5)C(C)CO3)C43CO3)OC(C)C(O)C2OC(C)=O)C1O (centres undefined),0.15µM*,0.13µM*,0.065µM*,-98*,0.073µM*
c1ccc(NC2=Nc3ccccc3CC2)cc1,-29%,-1%,-7%,27,?
OC1CCC(Nc2ccn3nc(-c4cccc(OCc5ccccc5)c4)cc3n2)CC1 (centres undefined),?,?,?,11,?
CCCC(C)C1(CC)C(=O)NC(=Nc2ccccc2)NC1=O (centres undefined),2%,-9%,-6%,11,-22%
Cc1ccccc1C1=NCC(=O)N(CC(=O)NCc2ccco2)c2sc3c(c21)CCCC3,16µM*,0%,-19%,-71*,22µM*
COP(=S)(OC)Oc1ccc(S(=O)(=O)N(C)C)cc1,9%,.,.,.,5%
CCc1cc(-c2nnn(CCC3COCCO3)c2CC)cc(CC)c1-c1cn(Cc2ccc3ccccc3c2)nn1 (centres undefined),21µM*,-1%,-21%,4,8.2µM*
CC(O)(CS(=O)(=O)c1ccc(F)cc1)C(=O)Nc1ccc(C#N)c(C(F)(F)F)c1 (centres undefined),15µM*,.,.,.,11µM*
Cc1cc(C)n(-c2ccc(NN=C(C#N)C#N)cc2)n1,10µM*,9%,?,-13,7.3µM*
Cc1ccc([C@H]2C[C@@H](n3cc(C4CC4)nn3)[C@H](O)CN2Cc2cccs2)cc1,-29%,-6%,-5%,3,-21%
